Hits are enriched below; roughly 3.3% of the tested compounds scored in any of these assays.
NOD2 RIPK2 PPI: inhibitors of human NOD2-RIPK2 interaction; inhibition, % at 4.98 µM; 0.38% of 360,000 active; CHO BLA complementation NOD2-RIPK2, CCF4 ratio; O43353; AID 624267; in the data active = inhibition above about 21%;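 also: 0% = vehicle only and 100% = reference blocker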
Target sequence (O43353 whole entry, looked up): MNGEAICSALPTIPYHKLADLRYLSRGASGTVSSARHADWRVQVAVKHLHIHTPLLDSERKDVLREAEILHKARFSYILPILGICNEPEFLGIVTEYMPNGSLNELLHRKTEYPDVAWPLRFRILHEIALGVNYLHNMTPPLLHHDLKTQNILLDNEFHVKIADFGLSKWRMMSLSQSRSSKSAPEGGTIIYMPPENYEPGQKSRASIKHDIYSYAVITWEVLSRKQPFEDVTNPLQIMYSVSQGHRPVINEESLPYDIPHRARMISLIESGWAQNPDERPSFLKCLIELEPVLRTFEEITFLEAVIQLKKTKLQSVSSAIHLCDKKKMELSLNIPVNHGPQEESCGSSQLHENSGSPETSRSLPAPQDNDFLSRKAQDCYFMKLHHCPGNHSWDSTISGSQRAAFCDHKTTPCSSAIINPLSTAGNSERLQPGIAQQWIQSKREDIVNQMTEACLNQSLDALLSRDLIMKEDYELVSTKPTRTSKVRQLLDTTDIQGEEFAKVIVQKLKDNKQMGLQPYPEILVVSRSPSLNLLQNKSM
TLR4 MyD88 comp: blocks binding of human TLR4 to MyD88; HeLa CL3-4 TLR4/MyD88 BLA complementation, FRET ratio; inhibition, % at 8.4 µM; 0.18% of 200,000 active; in the data active = inhibition above about 25%;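 also: 0% = vehicle and 100% = reference inhibitor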
rCAG binder: r(CAG) repeat RNA binding. inhibition, % at 3 µM. TO-PRO-1 dye displacement fluorescence. 1.3% of 370,000 active;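 active = inhibition above the plate cutoff, the mean of all test compounds on that plate plus 3 SD, cut at about 35% in these data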;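 also: 0% = DMSO alone and 100% = 100 µM mitoxantrone as full dye displacement; higher means more dye released from RNA so lower well fluorescence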
TLR9-MyD88 block: inhibitors of human TLR9-MyD88 binding; Q9NR96+Q99836; CHO BLA complementation TLR9-MyD88, CCF4 FRET ratio; inhibition, % at 4.98 µM; 0.21% of 340,000 active;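 active = inhibition above the mean over all tested compounds plus 3 SD, cut at about 21% in these data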;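 also: 0% = DMSO only wells and 100% = clavulanate BLA inhibitor control wells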
PRMT1 inh: PRMT1 (human) inhibition, primary screen; 1.3% of 370,000 active; inhibition, % at 2.79 µM; recombinant PRMT1, activity-based probe fluorescence polarization; Q99873;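 active = inhibition above about 21% made by adding two undisclosed values, limit read from the data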
ABHD5 PLIN5 PPI: inhibitors of human ABHD5-perilipin-5 interaction | Q00G26+Q8WTS1 | Split G. princeps luciferase complementation, luminescence, 4 h | inhibition, % at 4 µM | 0.78% of 360,000 active | AID 602281;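 active = inhibition above the mean inhibition across every tested compound plus 3 SD, cut at about 22% in these data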;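 also: 0% = DMSO only wells and the 100% control is not disclosed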
TLR4 MyD88 cnf: TLR4-MyD88 interaction inhibition confirmed | shares compounds with TLR4 MyD88 comp | HeLa CL3-4 BLA complementation, CCF4 FRET ratio | inhibition, % at 8.4 µM | 50% of 350 active | AID 941;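 active = mean inhibition across three repeat runs above about 25% carried over from the earlier screen, limit read from the data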;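 also: plate controls were DMSO only for no effect and clavulanic acid blocking BLA at full dose for full effect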
BLA inh HeLa: counter-screen for TLR4-MyD88 inhibitors: beta-lactamase reporter inhibitors. inhibition, % at 8.4 µM. HeLa BLA reporter, CCF4 FRET ratio. shares compounds with TLR4 MyD88 comp. 63% of 350 active;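 active = mean inhibition over three repeats above about 26% taken from the earlier screen, limit read from the data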;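 also: HeLa cells stably expressing beta-lactamase reporter as counterscreen for TLR4-MyD88 inhibitors; 0% = DMSO and 100% = clavulanic acid full inhibition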
TLR9-MyD88 cf: confirmation of human TLR9-MyD88 binding inhibitors. shares compounds with TLR9-MyD88 block. CHO TLR9/MyD88 BLA complementation, CCF4 FRET ratio. inhibition, % at 4.98 µM. 51% of 680 active;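 active = mean inhibition across three repeats above about 21% taken from the earlier screen, limit read from the data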;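 also: blue over green emission ratio reports constitutive TLR9 MyD88 association via BLA complementation; 0% = DMSO vehicle wells and 100% = clavulanate BLA inhibitor wells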
BLA counter-1: beta-lactamase reporter inhibition, counter-screen artifact | shares compounds with TLR9-MyD88 block | CHO-BLA cells, CCF4 FRET ratio, BLA reporter | inhibition, % at 4.98 µM | 7% of 680 active | AID 540251;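 active = mean inhibition above a 50% cutoff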;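 also: counterscreen of TLR9-MyD88 hits on CMV-driven BLA in CHO-K1 cells; 0% = DMSO alone and 100% = clavulanate blocking BLA; higher means less blue over green ratio so more BLA blockade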
TLR9 CHO cytotox: counter-screen for TLR9-MyD88 inhibitors: cytotoxicity in CHO cells; shares compounds with TLR9-MyD88 block; luminescence; inhibition, % at 4.98 µM; 39% of 680 active; in the data active = inhibition above about 11%
ABHD5-PLIN5 conf: confirmation of human ABHD5-PLIN5 interaction inhibitors. 67% of 2,200 active. biochemical ABHD5-PLIN5 interaction, luminescence. shares compounds with ABHD5 PLIN5 PPI. inhibition, % at 4 µM. AID 651612; in the data active = inhibition above about 23%;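 also: 0% = DMSO vehicle wells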
HNF4 split-luc: active in HNF4 split-luciferase counter-screen for ABHD5-PLIN5 inhibitors; shares compounds with ABHD5 PLIN5 PPI; HNF4 dimerization, luminescence, biochemical; inhibition, % at 4 µM; 77% of 2,200 active; AID 651674;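 active = mean inhibition across replicate wells exceeding the computed hit threshold, cut at about 13% in these data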;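 also: light from luciferase halves that rejoin when HNF4 fusion proteins dimerize; 0% = DMSO only wells and the 100% control is not given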
NOD2 RIPK2 conf: NOD2-RIPK2 interaction inhibition confirmed; shares compounds with NOD2 RIPK2 PPI; CHO cells, NOD2-RIPK2 BLA complementation, CCF4 FRET; inhibition, % at 4.98 µM; 70% of 1,200 active; AID 624370;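 active = mean inhibition across replicates above a set limit taken from the earlier primary screen, cut at about 21% in these data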;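 also: 0% = DMSO-only wells and the high end = clavulanate BLA-blocked wells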
BLA counter-2: counter-screen for NOD2-RIPK2 interaction inhibitors: BLA reporter | shares compounds with NOD2 RIPK2 PPI | CHO BLA reporter, CCF4 FRET ratio, counterscreen | inhibition, % at 4.98 µM | 57% of 1,200 active;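 active = mean inhibition above the low-control mean inhibition plus three low-control SD, cut at about 11% in these data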;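 also: 0% = DMSO only wells and 100% = clavulanate high control wells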
rCAG bind conf: r(CAG) RNA repeat binding, confirmation; 70% of 4,300 active; TO-PRO-1 dye displacement fluorescence; shares compounds with rCAG binder; inhibition, % at 3 µM;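 active = inhibition above a per-plate cutoff, the mean inhibition of sample wells plus 3 SD, cut at about 35% in these data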;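 also: loss of TO-PRO-1 fluorescence as compound displaces dye from 1x1 AA loop RNA; 0% = DMSO only wells and 100% = 100 µM mitoxantrone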
DNA CAG counter: DNA CAG dye complex inhibition counter-screen; inhibition, % at 3 µM; 94% of 4,300 active; shares compounds with rCAG binder; d(CAG) DNA oligo TO-PRO-1 dye displacement, fluorescence;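 active = inhibition above its plate's cutoff, the mean test-well inhibition plus 3 SD, cut at about 4.8% in these data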;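 also: 0% = DNA dye mix with DMSO and 100% = 100 µM mitoxantrone; hits displace the dye from DNA and so lower well fluorescence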
PRMT1 confirm: PRMT1 (human) inhibition, FP confirmation. shares compounds with PRMT1 inh. recombinant His-PRMT1, activity-based probe fluorescence polarization. inhibition, % at 2.79 µM. 42% of 3,300 active. AID 687036;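 active = mean inhibition across replicates above the hit cutoff derived for the earlier primary screen, cut at about 22% in these data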
Active calls of the source: *; i = inactive; nt = not tested or not shown.

SMILES | NOD2 RIPK2 PPI | TLR4 MyD88 comp | rCAG binder | TLR9-MyD88 block | PRMT1 inh | ABHD5 PLIN5 PPI | TLR4 MyD88 cnf | BLA inh HeLa | others
CCc1nnc(NC(=O)c2cc(S(=O)(=O)N(C)c3ccc(OC)cc3)ccc2Cl)s1 | 0 | nt | 9 | 6 | -2 | 1 | nt | nt
CCOc1ccc2ccc(OCC)c(/C=N/n3cnnc3)c2c1 | 2 | nt | -6 | 4 | 3 | -6 | nt | nt
CCCCc1ccc(NC(=O)c2cnccn2)cc1 | -6 | -5 | -6 | -8 | -1 | 4 | nt | nt
O=C(NCC(=O)N1CCN(C(c2ccccc2)c2ccccc2)CC1)c1ccccc1Br | 16 | nt | 0 | -12 | -3 | -3 | nt | nt
COc1cc(/C=C2/C(=N)N3N=C(CC(=O)N4CCOCC4)SC3=NC2=O)ccc1OCc1ccccc1F | 5 | nt | nt | -1 | nt | 3 | nt | nt
Cn1c(-c2c(N)n(CCc3ccccc3)c3nc4ccccc4nc23)nc2ccccc21 | 69* | 69* | nt | 61* | nt | 6 | 51* | 84* | TLR9-MyD88 cf=55*;BLA counter-1=56*;TLR9 CHO cytotox=1;NOD2 RIPK2 conf=73*;BLA counter-2=75*
Cc1ccc(C)c(N2C(=N)S/C(=C\c3ccc(-c4ccccc4C(=O)O)o3)C2=O)c1 | 15 | 26* | 45* | 2 | 7 | 2 | 6 | 12 | rCAG bind conf=39*;DNA CAG counter=10*
Cc1c(Nc2cc(Cl)c3nonc3c2[N+](=O)[O-])c(=O)n(-c2ccccc2)n1C | 84* | 38* | 1 | 50* | 59* | 21 | 29* | 2 | TLR9-MyD88 cf=48*;BLA counter-1=7;TLR9 CHO cytotox=98*;NOD2 RIPK2 conf=56*;BLA counter-2=31*;PRMT1 confirm=58*
C#CCN(Cc1ccccc1)S(=O)(=O)C=C | nt | nt | 0 | nt | -1 | nt | nt | nt
Cc1ccc(NC(=O)c2nc(S(=O)(=O)Cc3ccccc3)ncc2Cl)cc1 | 92* | nt | 0 | 45* | 38* | 72* | nt | nt | TLR9-MyD88 cf=45*;BLA counter-1=34;TLR9 CHO cytotox=99*;ABHD5-PLIN5 conf=94*;HNF4 split-luc=102*;NOD2 RIPK2 conf=90*;BLA counter-2=41*;PRMT1 confirm=23*
CC(C)CSC1=NSC2=NC(=O)/C(=C\c3coc4ccccc4c3=O)C(=N)N12 | 17 | 43* | 61* | 9 | -8 | -1 | 14 | 31* | rCAG bind conf=59*;DNA CAG counter=55*
CC1=CC2C3C(=O)N(c4ccccc4)C(=O)C3C1C(=O)C2(O)C(C)C (configuration not stated) | nt | nt | 1 | nt | 5 | nt | nt | nt
CCOC(=O)C(c1ccccc1)C(Nc1ccc(F)cc1)c1ccccn1 (configuration not stated) | 3 | nt | -6 | -16 | -3 | 3 | nt | nt
CC(=O)OCCn1c2nc(=O)[nH]c(=O)c-2nc2cc(C)c(C)cc21 | 23* | nt | i | 21* | 159* | -2 | nt | nt | TLR9-MyD88 cf=5;BLA counter-1=6;TLR9 CHO cytotox=3;NOD2 RIPK2 conf=20;BLA counter-2=23*;PRMT1 confirm=150*
COc1cc(C2CC(=O)C3=C(C2)Nc2ncnn2C3c2cccs2)cc(OC)c1OC (configuration not stated) | -12 | nt | -4 | nt | -1 | 8 | nt | nt
COc1ccc(C2=CC(c3ccc(Cl)cc3)n3cnnc3N2)cc1OC (configuration not stated) | 47* | 39* | -5 | 50* | 1 | -3 | 26* | 49* | TLR9-MyD88 cf=-4;BLA counter-1=1;TLR9 CHO cytotox=6;NOD2 RIPK2 conf=2;BLA counter-2=-8
O=C(/C=C(\Nc1ccc(Cl)c(Cl)c1)c1ccccc1)c1ccccc1 | nt | nt | 2 | nt | 0 | nt | nt | nt
C#CCOCCOCCOCCNc1nc(N2CCN(C(=O)[C@H](CCCCN)n3cc([C@@H](N)CO)nn3)CC2)nc(N2CCN(C(=O)[C@H](CCCCN)n3cc([C@@H](N)CC(C)C)nn3)CC2)n1 | -7 | nt | 11 | 2 | 1 | 2 | nt | nt
COC(=O)c1cc(=O)nc(NNC(C)=O)s1 | -11 | nt | 1 | nt | 0 | 2 | nt | nt
CCCCCCn1c(=O)[nH]c2nc3cc(N)c(C)cc3nc2c1=O | 42* | 28* | -247 | 32* | 132* | -21 | 18 | 43* | TLR9-MyD88 cf=20;BLA counter-1=19;TLR9 CHO cytotox=-5;NOD2 RIPK2 conf=45*;BLA counter-2=49*;PRMT1 confirm=123*
O=C(NCc1ccccc1F)c1ccc(S(=O)(=O)N2CCCC2)cc1 | -14 | nt | -1 | -4 | -1 | -8 | nt | nt
CCN1/C(=C/C=C/c2oc3ccc(-c4ccccc4)cc3[n+]2CC)Oc2ccc(-c3ccccc3)cc21 | 47* | 40* | i | 25* | -14 | 37* | 35* | 57* | TLR9-MyD88 cf=25*;BLA counter-1=27;TLR9 CHO cytotox=69*;ABHD5-PLIN5 conf=92*;HNF4 split-luc=60*;NOD2 RIPK2 conf=67*;BLA counter-2=57*
CCOc1ccc(/C=C/[N+](=O)[O-])c2ccccc12 | 58* | 27* | nt | 14 | nt | 79* | 22 | -24 | ABHD5-PLIN5 conf=103*;HNF4 split-luc=108*;NOD2 RIPK2 conf=91*;BLA counter-2=7
Cc1ccc(-c2cc(C(=O)Nc3ccccc3C)c3ccccc3n2)o1 | -2 | 28* | 14 | 2 | 44* | 14 | 4 | 10 | PRMT1 confirm=14
CN(C(=O)CC(=O)Nc1ccc(Cl)c(Cl)c1)c1ccccc1 | 0 | 0 | 0 | -21 | 4 | -8 | nt | nt
